Drawing on PubChem BioAssay (EPA / NIEHS), this text covers outcome and AC50 for 16 molecules.

Calls of active or inactive are those of the source. How the source made its calls: active means hit-call score of the fitted dose curve at least 0.9, where 1 is the maximum; inactive means score below 0.9.

This assay is described as follows: CCTE_Shafer_MEA_acute_per_network_burst_spike_number_mean: CCTE's Neural Acute Assay for Average Number of Spikes in a Network Burst, Shafer Lab (AID 2284019). The protocol:
CCTE_Shafer_MEA_acute assay is conducted using Axion Biosystems 48 well microelectrode array (MEA) plates and Maestro recording system. Each well of the MEA plate contains a grid of 16 microelectrodes embedded in the culture surface. Electrically active cells, such as neurons, can be cultured over the electrodes, and electrical activity in these cells can be recorded extracellularly. The spontaneous firing of neurons is captured from each electrode on a microsecond timescale providing both temporally and spatially precise data. […] The CCTE_Shafer_MEA_acute assay uses primary cultures of rat cortical neurons. As these cultures mature over time, neural networks develop functional activity and form cohesive networks in which electrical activity can be highly coordinated. Baseline 40-minute recordings are made on days post-plating 13 or 15, followed by a secondary 40-minute recording after chemical exposure.CCTE_Shafer_MEA_acute_per_network_burst_spike_number_mean is a component of the CCTE_Shafer_MEA_acute assay. It measures the average number of spikes (action potential firings) in a network burst (temporally-clustered group of spikes across multiple electrodes) as the total number of spikes in a network burst divided by the number of network bursts during a recording in a microelectrode array (MEA) using Axion Biosystems Maestro 768 channel amplifier with the AxIS adaptive spike detector. The recordings before and after chemical treatment are used to calculate a percent change in the mean number of spikes in a network burst in each well.Data from the assay component CCTE_Shafer_MEA_acute_per_network_burst_spike_number_mean was analyzed into 1 assay endpoint. This assay endpoint, CCTE_Shafer_MEA_acute_per_network_burst_spike_number_mean, was analyzed in the negative analysis fitting direction relative to DMSO as the negative control and baseline of activity. Using a type of functional reporter, gain or loss-of-signal activity can be used to understand electrical activity.
Spontaneous activity in the cortical cultures was recorded using an Axion Biosystems Maestro 768 channel amplifier and Axion Integrated Studios (AxIS) v1.8 (or later) software. The amplifier recorded from all channels simultaneously (gain = 1200 x; sampling rate = 12.5 kHz/channel): raw signals were filtered with a Butterworth band-pass filter (300-5000 Hz), which filters out slower local field potentials leaving only fast potentials, i.e., "spikes", arising from extracellular currents associated with action potentials (Pine 2006; Wheeler and Nam 2011). On-line spike detection of filtered signals was conducted with the AxIS adaptive spike detector, using a threshold of 8x the root mean squared (rms) noise on each channel. Any electrodes with rms noise levels greater than 5 uV were grounded (e.g., no data were recorded). Once grounded, an electrode was grounded for the duration of the experiment. All recordings were conducted at 37 C. Wells were deemed usable if on the day of the exposure >/= 10 electrodes were active (defined as >/= 5 spikes/min). On DIV 13 or 15, a minimum of three wells from one cortical culture preparation were treated with each compound (0.03-40 uM). Prior to recording baseline activity, each mwMEA plate was placed in the Maestro at 37 C and allowed to sit for 20 min while firing rates stabilized. Baseline activity (40 min) was recorded before the addition of each compound. An additional 40 min of spontaneous activity was recorded in the presence of each compound. Changes in network parameters relative to baseline were assessed following compound treatment.
Take `[N-]=[N+]=[N-]`: the outcome was inactive.
Still for that read-out and setting: under `CCCCC(CC)COP(=O)(Oc1ccccc1)Oc1ccccc1` (stereo unspecified) stands “inactive”.
Consider `O=C(O)C1C(C(=O)O)C2(Cl)C(Cl)=C(Cl)C1(Cl)C2(Cl)Cl` (stereo unspecified), for which the call was inactive.
For `CCC1(c2ccccc2)C(=O)N=C(O)NC1=O` (stereo unspecified), the result was inactive.
Same read-out and setting: the result for `c1ccc2c(c1)Nc1ccccc1S2` reads “inactive”; that for `CCC(C)(C)c1ccc(O)cc1`, “inactive”; that for `CC(C)(C)c1ccccc1OP(=O)(Oc1ccccc1)Oc1ccccc1`, “inactive”.
For the molecule `CCOP(=S)(Oc1ccc([N+](=O)[O-])cc1)c1ccccc1` (stereo unspecified), the molecule was classed as inactive.
Same read-out and setting: under `ClC(Cl)(Cl)c1ccccc1` stands “inactive”.
For the molecule `COP(=O)(CCC(=O)NCO)OC`, the call was inactive.
Same read-out and setting: the result for `Nc1ccc2ccccc2c1` reads “inactive”.
`ClC1=C(Cl)C2(Cl)C3C(Cl)C(Cl)CC3C1(Cl)C2(Cl)Cl` (stereo unspecified): the AC50 is 309 nM (active).
On to `Cc1ccc(N)cc1N`, for which the molecule was called inactive.
On the same count and under the same terms, the result for `COCCOCCO` reads “inactive”.
Still for that read-out and setting: under `CCOc1ccc(C(C)(C)COCc2cccc(Oc3ccccc3)c2)cc1` stands “inactive”.
As for `CC(Cl)(Cl)C(=O)O`, the outcome was inactive.

The term AC50 denotes the concentration at which the activity in the assay is half-maximal.
